This passage reports Percent Effect results from ChEMBL document CHEMBL3988442, “University of Dundee, Small-Polar-MMV Screening Library” (2021).

For some of these results: Measured potencies and affinities stand elsewhere.

Common to all, as to set-up: scale not given: direction of the effect not stated beside the values
Assay [1] has as its target Protein translocase subunit SecA (Escherichia coli (strain K12)) (UniProt P10408). Put plainly: Assay to Identify E. coli SecA ATPase Inhibitors. The class given is functional. The conditions noted are these: 30 µM.
Assay [2] has as its target T1, Ubiquitin-activating enzyme e1, putative (Leishmania donovani (strain BPK282A1)) (UniProt E9BSI1).
T1 sequence (whole entry): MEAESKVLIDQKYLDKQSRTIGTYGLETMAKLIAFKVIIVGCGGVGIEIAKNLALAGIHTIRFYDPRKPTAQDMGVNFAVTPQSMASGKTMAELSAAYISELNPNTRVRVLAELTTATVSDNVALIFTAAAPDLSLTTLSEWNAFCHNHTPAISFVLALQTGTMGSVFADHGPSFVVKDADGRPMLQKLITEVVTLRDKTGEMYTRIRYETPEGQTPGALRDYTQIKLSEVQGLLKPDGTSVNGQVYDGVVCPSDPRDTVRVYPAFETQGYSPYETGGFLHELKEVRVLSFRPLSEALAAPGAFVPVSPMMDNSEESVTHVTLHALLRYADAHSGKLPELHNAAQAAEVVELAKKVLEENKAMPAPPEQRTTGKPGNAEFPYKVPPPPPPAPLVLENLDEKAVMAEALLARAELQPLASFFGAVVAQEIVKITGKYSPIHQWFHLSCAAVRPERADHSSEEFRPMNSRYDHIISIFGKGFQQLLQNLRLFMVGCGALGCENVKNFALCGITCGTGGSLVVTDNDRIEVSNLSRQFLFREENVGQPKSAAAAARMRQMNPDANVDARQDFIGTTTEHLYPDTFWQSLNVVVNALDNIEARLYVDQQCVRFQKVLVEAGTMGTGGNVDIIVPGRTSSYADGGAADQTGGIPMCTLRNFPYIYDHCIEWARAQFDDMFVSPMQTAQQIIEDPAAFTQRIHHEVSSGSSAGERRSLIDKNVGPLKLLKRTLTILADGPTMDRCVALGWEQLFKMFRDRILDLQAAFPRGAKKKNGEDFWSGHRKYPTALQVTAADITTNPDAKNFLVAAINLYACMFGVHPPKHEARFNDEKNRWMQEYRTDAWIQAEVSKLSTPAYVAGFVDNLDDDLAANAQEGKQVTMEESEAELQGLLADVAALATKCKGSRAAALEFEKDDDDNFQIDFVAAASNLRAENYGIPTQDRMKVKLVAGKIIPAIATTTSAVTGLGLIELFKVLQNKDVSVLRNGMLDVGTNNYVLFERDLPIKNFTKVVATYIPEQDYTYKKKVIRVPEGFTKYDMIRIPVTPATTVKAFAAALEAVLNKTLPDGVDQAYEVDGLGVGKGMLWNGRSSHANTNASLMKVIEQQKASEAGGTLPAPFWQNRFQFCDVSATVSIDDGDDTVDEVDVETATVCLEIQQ
Put plainly: Leishmania donovani Ubiquitin Activating Enzyme (LdE1). The class given is functional. To be noted: 30 µM.

The target in assay [3] is AMP-activated protein kinase, AMPK (Homo sapiens) (UniProt P54646+O43741+P54619+Q9UGJ0+Q9Y478+Q13131+Q9UGI9). The assay can be described thus: AMP-dependent Kinase enzyme assay. An in vitro enzyme assay that detects ADP turnover that is directly proportional to AMPK activity. This uses naive AMPK that is activated during the assay with MK-8722. The class given is functional. To be noted: 30 µM.

Assay [4] deals with Sialic acid-binding Ig-like lectin 9 (Homo sapiens) (UniProt Q9Y336). The assay can be described thus: Hs-Siglec9 ALPHAscreen SOP 20170721. To be noted: 10 µM. On the technique in general: In Alpha technology, singlet oxygen from a donor bead excites a nearby acceptor bead.
A further assay has as its system Trypanosoma cruzi. Put plainly: Trypanosoma cruzi phosphomannomutase and mannose-1-phosphate guanylyltransferase assay. The class given is functional. To be noted: 10 µM.
Assay [5] deals with T2, Arginase-2, mitochondrial (Homo sapiens) (UniProt P78540).
T2 sequence (whole entry): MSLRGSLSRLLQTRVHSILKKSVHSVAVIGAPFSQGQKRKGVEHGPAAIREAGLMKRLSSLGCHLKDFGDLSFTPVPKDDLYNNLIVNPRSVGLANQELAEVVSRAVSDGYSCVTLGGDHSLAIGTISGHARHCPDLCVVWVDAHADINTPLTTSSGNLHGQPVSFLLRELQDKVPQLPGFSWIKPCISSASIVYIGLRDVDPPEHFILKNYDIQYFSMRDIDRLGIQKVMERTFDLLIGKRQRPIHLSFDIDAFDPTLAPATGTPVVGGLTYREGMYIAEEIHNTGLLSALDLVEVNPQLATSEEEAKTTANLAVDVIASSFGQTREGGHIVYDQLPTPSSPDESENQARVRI
Put plainly: in vitro enzyme assay to detect the production of urea directly proportional to the activity of Arginase II. Note: in the data most compounds retested in dose-response had high values. To be noted: 33.3 µM. The class given is functional.

Assay [6] deals with T3, Proteasome subunit beta (Trypanosoma cruzi) (UniProt O96673).
T3 sequence (whole entry): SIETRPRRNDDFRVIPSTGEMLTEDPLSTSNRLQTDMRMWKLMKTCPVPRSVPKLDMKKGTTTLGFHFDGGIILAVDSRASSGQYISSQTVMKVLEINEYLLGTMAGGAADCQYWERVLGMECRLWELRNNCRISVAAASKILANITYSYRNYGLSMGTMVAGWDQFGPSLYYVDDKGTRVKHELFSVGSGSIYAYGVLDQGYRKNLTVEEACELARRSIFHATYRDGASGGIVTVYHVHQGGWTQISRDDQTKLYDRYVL
Put plainly: Trypanosoma cruzi proteasome chymotrypsin-like activity (TcProtChymo) assay. Note: in the data most compounds retested in dose-response had high values. The class given is functional. To be noted: 9.37 µM.

For another assay, the species on record is Homo sapiens. Put plainly: To identify inhibition of the IFN signalling (Jak-Stat) pathway via expression of an eGFP reporter gene under the control of an IFN-stimulated response element (ISRE) containing MxA promoter. The class given is functional. To be noted: 30 µM. For orientation: A reporter such as luciferase makes a cellular process visible.
In assay [7] the target is T4, Tyrosyl-tRNA synthetase, putative (Trypanosoma cruzi (strain CL Brener)) (UniProt Q4DSP6).
T4 sequence (whole entry): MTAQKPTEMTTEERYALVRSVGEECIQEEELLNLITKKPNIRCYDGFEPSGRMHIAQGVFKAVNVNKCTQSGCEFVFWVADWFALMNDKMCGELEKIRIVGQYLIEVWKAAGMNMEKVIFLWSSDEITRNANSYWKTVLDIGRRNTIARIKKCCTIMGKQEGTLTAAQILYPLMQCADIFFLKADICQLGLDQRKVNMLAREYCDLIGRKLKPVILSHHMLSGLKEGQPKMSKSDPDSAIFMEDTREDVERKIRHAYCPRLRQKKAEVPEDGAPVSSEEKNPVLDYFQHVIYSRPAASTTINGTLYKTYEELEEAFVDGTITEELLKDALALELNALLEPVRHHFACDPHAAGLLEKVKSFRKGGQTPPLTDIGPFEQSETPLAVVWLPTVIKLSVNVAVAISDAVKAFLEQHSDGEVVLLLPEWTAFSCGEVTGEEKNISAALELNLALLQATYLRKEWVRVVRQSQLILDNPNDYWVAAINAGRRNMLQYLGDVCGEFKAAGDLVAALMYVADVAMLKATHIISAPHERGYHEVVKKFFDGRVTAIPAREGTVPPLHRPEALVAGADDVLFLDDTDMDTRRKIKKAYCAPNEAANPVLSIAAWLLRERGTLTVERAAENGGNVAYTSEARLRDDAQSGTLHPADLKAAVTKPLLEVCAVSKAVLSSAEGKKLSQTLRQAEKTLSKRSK
The assay can be described thus: Trypanosoma cruzi tyrosyl tRNA synthetase (TcYRS) _High Tyrosine SOP. Note: in the data most compounds retested in dose-response had high values. To be noted: 30 µM. The class given is functional.

For assay [8], the target named is T4, Tyrosyl-tRNA synthetase, putative (Trypanosoma cruzi (strain CL Brener)). The assay can be described thus: Trypanosoma cruzi tyrosyl tRNA synthetase (TcYRS) SOP. The class given is functional. The conditions noted are these: 30 µM.
Assay [9] concerns the target Chromo domain-containing protein 1 (Saccharomyces cerevisiae (strain ATCC 204508 / S288c) (Baker's yeast)) (UniProt P32657). The assay can be described thus: ScCHD-1 Enzyme Inhibition Assay. Note: in the data most compounds retested in dose-response had high values. The class given is functional. The conditions noted are these: 30 µM.

Sequence of Protein translocase subunit SecA (Escherichia coli (strain K12)) (P10408 whole entry): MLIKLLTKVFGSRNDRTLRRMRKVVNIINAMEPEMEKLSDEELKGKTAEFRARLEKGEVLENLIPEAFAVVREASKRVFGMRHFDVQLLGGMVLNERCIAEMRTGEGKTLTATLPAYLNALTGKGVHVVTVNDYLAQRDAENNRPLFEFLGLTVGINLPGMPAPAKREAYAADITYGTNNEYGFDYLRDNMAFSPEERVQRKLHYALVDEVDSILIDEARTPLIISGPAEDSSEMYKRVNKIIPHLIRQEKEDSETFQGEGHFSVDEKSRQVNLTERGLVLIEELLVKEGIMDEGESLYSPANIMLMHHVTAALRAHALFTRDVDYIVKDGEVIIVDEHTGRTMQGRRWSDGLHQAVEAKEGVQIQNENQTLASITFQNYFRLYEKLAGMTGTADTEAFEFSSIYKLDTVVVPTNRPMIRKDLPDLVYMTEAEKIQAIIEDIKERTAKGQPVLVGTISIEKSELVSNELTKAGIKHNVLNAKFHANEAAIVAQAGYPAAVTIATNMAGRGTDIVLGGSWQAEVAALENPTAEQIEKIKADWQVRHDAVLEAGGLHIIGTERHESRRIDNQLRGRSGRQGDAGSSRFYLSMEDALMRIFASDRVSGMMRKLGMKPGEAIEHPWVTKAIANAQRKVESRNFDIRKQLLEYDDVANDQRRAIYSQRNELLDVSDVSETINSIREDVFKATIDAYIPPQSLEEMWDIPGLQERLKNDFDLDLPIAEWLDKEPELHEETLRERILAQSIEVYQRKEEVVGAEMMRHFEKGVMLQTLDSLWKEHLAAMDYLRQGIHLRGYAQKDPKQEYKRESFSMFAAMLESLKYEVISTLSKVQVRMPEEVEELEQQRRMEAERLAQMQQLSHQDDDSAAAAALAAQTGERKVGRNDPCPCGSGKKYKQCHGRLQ
Sequence of Chromo domain-containing protein 1 (Saccharomyces cerevisiae (strain ATCC 204508 / S288c) (Baker's yeast)) (P32657 whole entry, the tested form may be a part): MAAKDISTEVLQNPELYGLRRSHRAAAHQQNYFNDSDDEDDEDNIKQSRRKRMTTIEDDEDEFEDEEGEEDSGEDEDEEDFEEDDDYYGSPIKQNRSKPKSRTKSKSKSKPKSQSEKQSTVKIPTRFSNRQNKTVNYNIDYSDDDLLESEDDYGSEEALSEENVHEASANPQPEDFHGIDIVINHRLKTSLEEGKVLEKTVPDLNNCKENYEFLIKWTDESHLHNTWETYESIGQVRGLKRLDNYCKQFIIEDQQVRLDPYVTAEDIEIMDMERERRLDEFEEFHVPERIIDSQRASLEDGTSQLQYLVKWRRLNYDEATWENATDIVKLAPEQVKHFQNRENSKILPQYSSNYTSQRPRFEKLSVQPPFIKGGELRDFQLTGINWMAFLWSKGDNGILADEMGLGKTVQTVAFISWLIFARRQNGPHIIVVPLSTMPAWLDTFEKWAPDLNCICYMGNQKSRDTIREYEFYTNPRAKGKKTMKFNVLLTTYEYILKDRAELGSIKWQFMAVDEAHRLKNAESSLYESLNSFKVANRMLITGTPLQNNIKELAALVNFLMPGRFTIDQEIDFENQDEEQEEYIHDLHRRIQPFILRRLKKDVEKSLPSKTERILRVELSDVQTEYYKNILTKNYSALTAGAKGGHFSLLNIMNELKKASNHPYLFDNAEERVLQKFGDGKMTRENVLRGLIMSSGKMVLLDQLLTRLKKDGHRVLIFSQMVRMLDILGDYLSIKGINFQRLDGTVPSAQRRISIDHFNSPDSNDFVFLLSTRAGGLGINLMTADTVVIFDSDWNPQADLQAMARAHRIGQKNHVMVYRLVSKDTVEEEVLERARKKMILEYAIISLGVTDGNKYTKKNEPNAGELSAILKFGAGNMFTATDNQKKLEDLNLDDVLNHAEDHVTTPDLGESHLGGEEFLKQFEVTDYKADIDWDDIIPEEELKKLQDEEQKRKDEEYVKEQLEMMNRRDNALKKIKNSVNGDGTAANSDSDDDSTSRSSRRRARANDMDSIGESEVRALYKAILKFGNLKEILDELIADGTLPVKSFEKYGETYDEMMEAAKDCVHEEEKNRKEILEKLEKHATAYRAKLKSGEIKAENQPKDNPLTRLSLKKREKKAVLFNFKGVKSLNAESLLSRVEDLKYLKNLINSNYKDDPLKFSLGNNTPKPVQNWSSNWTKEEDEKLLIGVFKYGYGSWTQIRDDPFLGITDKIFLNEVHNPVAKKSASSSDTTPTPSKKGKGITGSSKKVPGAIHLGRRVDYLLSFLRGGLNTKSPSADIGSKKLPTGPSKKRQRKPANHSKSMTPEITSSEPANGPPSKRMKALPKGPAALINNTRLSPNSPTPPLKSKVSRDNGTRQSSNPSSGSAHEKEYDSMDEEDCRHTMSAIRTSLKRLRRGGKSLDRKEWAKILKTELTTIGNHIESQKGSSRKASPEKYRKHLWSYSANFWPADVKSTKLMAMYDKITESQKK
Sequence of Sialic acid-binding Ig-like lectin 9 (Homo sapiens) (Q9Y336 whole entry): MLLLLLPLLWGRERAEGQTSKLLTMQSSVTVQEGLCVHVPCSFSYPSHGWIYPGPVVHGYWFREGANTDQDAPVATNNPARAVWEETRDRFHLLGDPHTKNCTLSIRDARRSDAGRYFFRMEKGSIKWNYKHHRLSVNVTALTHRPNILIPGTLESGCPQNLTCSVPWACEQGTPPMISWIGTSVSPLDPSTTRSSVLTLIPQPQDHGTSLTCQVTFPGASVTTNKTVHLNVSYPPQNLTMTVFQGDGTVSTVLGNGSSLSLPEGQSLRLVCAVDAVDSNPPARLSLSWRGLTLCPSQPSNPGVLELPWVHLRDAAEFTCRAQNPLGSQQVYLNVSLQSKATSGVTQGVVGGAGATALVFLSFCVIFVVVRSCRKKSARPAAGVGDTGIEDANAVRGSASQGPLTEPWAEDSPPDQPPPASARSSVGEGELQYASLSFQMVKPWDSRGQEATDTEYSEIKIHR

Regarding `CC(C(=O)NCc1cccc(N2CC=CC2)c1)n1cccn1` (stereo unspecified), the Percent Effect in assay [1] is -6.41%; in [2] it was 0%; in [3] it was 3.53%; in assay [4], 1.65%; in the assay on Trypanosoma cruzi, -1.5%; in [5], -1.15%. Also, the Percent Effect was -1.5% in assay [6]; 22.9% in the assay filed under Homo sapiens; 0.49% in assay [7]; -2.44% in assay [8]; -1.88% in assay [9].
Turning to `CC(C)c1nc(C2CCCN(C(=O)Cc3cccnc3)C2)no1` (stereo unspecified), the Percent Effect in assay [1] was -0.76%; in [2], 16.2%; in assay [3], -13.3%; in [4], -2.67%; in the assay on Trypanosoma cruzi it was -10.3%; in assay [5], -1.6%. In addition, the Percent Effect in [6] was 2.16%; in the assay filed under Homo sapiens it was 25.4%; in [7], 5.42%; in [8] it was 6.17%; in [9] it was -2.89%.
With `O=C(NCCOc1ccc2c(c1)OCO2)C1CC(=O)N(CC2CC2)C1` (stereo unspecified), the Percent Effect in [1] was -2.83%; in assay [2], 18.4%; in assay [3], 1.65%; in assay [4], -9.9%; in the assay with Trypanosoma cruzi, 6.82%; in assay [5], 0%. Besides, the Percent Effect in assay [6] is 9.56%; in the assay filed under Homo sapiens, -20.7%; in assay [7], 6.4%; in assay [8], 23.5%; in assay [9] it was -7.44%.
Consider `COc1cccc(CN2CCCCCC2c2cccc(C)c2)c1O` (stereo unspecified), for which the Percent Effect was -3.46% in assay [1]; -2.6% in assay [2]; 18.9% in assay [3]; -5.45% in [4]; -3.25% in the assay on Trypanosoma cruzi; -3.23% in assay [5]. Besides, the Percent Effect in [6] was 24%; in the assay listed under Homo sapiens, 21.6%; in assay [7] it was -5.29%; in assay [8], -3.85%; in assay [9], -9.17%.
With `CCn1nc(C)cc1C(=O)Nc1cc(F)ccc1OCC1CCCO1` (stereo unspecified), the Percent Effect in [1] is -3.27%; in assay [2], 2.6%; in [3] it was 19.7%; in assay [4], 7.39%; with Trypanosoma cruzi, 0.686%; in [5] it was -0.21%. The Percent Effect in assay [6] was 9.78%; in the assay listed under Homo sapiens it was 34%; in assay [7] it was 4.76%; in assay [8], 9.41%; in assay [9], -11.3%.
As to `CCOc1cc(C)nc(N2CCN(C(=O)CC)CC2)n1`, the Percent Effect was -4.4% in [1]; 5.41% in [2]; 144% in [3]; 10.3% in assay [4]; 0.836% in the assay on Trypanosoma cruzi; 0.924% in assay [5]. Moreover, the Percent Effect in assay [6] is -14.4%; in the assay filed under Homo sapiens, 17.8%; in assay [7] it was 6.93%; in [8], 6.1%; in assay [9] it was 7.75%.
For `O=C(NCCCn1nc2ccccn2c1=O)NC1CCC(O)CC1` (stereo unspecified), the Percent Effect in [1] was -2.16%; in assay [2], 2.74%; in [3], 9.76%; in [4], 3.96%; in the assay on Trypanosoma cruzi, -8.62%; in assay [5], 0.455%. Besides, the Percent Effect was 22.5% in assay [6]; 9.28% in the assay filed under Homo sapiens; 0% in assay [7]; 2.5% in assay [8]; -4.68% in assay [9].
For the compound `Cc1cnc(CN(Cc2ccccc2)CC(O)c2cccs2)cn1` (stereo unspecified), the Percent Effect was 0.271% in assay [1]; 5.41% in assay [2]; -2.24% in assay [3]; 20.3% in [4]; 6.35% in the assay with Trypanosoma cruzi; 41.9% in [5]. Moreover, the Percent Effect in [6] was 0.772%; in the assay filed under Homo sapiens, 5.39%; in [7] it was -3.23%; in assay [8] it was 6.17%; in assay [9], -11.6%.
Turning to `CC(C)N1CCCC(CCCc2ccccn2)(C(=O)O)C1` (stereo unspecified), the Percent Effect in assay [1] is -3.09%; in assay [2], 6.76%; in assay [3], 15.5%; in assay [4] it was 0.499%; in the assay with Trypanosoma cruzi, -1.98%; in assay [5], -0.696%. The Percent Effect is 12.3% in [6]; -2.07% in the assay listed under Homo sapiens; 10.8% in assay [7]; 14.3% in assay [8]; 4.56% in assay [9].
For the compound `CCc1c(C(=O)NC2CCS(=O)(=O)C2)cnn1-c1ccc(F)cc1` (stereo unspecified), the Percent Effect in assay [1] was -2.17%; in assay [2], 15.2%; in [3], -2.59%; in assay [4] it was -6.54%; in the assay on Trypanosoma cruzi, 8.21%; in [5], 1.9%. Further, the Percent Effect was 7.29% in assay [6]; -14.4% in the assay filed under Homo sapiens; 7.39% in [7]; 21.5% in assay [8]; -5.38% in assay [9].
`Cc1ccc(F)c(OC2(C(=O)O)CCN(C(=O)N3CCCC3)CC2)c1`: the Percent Effect in [1] was 0.204%; in [2] it was -6.94%; in assay [3] it was 5.17%; in assay [4], -4.4%; in the assay on Trypanosoma cruzi it was -1.65%; in assay [5], 1.32%. Besides, the Percent Effect in assay [6] was 2.81%; in the assay listed under Homo sapiens, -7.85%; in [7], 2.1%; in assay [8], 0%; in assay [9] it was 2.52%.
